Compounds with a hit are over-represented: about 6.2% of the library has one in this group of screens.
KinaseGlo FLuc – Kinase-Glo luciferase inhibition (counter-screen); Q27757; Kinase-Glo luciferase, ATP luminescence, 8 min; Potency, µM (titrated, usually from 38.3 µM), for the others: top-dose activity change, negative = inhibition, hits mostly inhibitors; 0.28% of 200,000 active; AID 1379; also: nearly all actives have a fitted effect of over 60% in size
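Compound is pinned into ATP-containing buffer (10 uM ATP, imidazole pH 7.2, 7 mM MgCl2). Kinase-Glo luciferase reagent is then added. Light output is recorded following an 8-min room-temperature incubation.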
VP16 counter – inhibits Gal4-VP16 luciferase reporter, ROR gamma counter-screen. 3.5% of 310,000 active. AID 2546. Potency, µM (titrated, usually from 53.6 µM), for inactives: top-dose activity, negative = inhibition, hits mostly inhibitors. Drosophila S2 Gal4-VP16 UAS-luciferase, luminescence, 20 h;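 also: Gal4-VP16 expression switched on by copper sulfate through the metallothionein promoter; nearly all actives have a fitted effect of over 50% in size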
RORg inh – blocks mouse ROR gamma transcriptional activity | P51450 | Drosophila S2 Gal4-RORgamma UAS-luciferase reporter, 20 h | Potency, µM (doses to about 53.6 µM), for inactives: at the top dose activity change, negative = inhibition, hits mostly inhibitors | 5.4% of 310,000 active; also: nearly all actives have a fitted effect of over 60% in size
Target sequence (P51450 whole entry, looked up, the tested form may be a part): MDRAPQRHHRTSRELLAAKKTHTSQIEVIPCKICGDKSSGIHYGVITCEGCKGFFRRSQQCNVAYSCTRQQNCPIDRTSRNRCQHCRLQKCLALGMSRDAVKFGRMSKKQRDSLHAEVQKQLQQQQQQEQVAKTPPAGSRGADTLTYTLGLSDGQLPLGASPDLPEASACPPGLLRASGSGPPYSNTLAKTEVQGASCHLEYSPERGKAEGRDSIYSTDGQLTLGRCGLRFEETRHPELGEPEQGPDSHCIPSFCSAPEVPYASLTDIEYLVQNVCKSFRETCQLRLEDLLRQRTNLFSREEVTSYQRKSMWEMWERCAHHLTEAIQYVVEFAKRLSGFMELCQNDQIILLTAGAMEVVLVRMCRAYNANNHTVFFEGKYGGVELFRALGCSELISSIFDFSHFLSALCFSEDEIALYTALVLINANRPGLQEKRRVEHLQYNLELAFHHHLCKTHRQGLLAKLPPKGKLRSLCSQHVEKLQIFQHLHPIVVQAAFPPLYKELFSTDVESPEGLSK
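Luciferase reporter read in Schneider cells carrying Gal4-RORγ (mouse) and UAS-Photinus luciferase; cells given compound 1 h before 700 uM copper sulfate induction, then incubated 20 h at ambient temperature.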
* hit, by the source's call; u = inconclusive; x = not tested or not shown; [ ] = remark or other dose. Calls follow the shape of the dose curve; as a rule, active = well fitted curve in the direction sought with a large enough effect; inconclusive = small, poorly fitted or top-dose-only effect, or another doubt; inactive = no such curve, though single readings can be large; an effect the other way counts as inactive or inconclusive. % is scaled to controls: 0 for no effect and ±100 for the full control effect; potency is read from the fitted curve at half-maximal effect.

SMILES	KinaseGlo FLuc	VP16 counter	RORg inh
COc1cc(OC)cc(C(=O)NNc2nc3cc4c(cc3s2)OCO4)c1	0%	13µM*	4.5µM*
CCCCN(N=Nc1nonc1OC)c1nonc1OC	2%	1%	3%
Cc1cccc(NC(=O)c2nc[nH]c2C(=O)N[C@@H](C)C(=O)OCc2ccccc2)c1	x	13µM*	8.9µM*
CC1CCCCN1CCn1c(=S)[nH]c2cc3c(cc2c1=O)OCO3 (stereo not given)	-1%	u	11µM*
Cc1ccc(N2CC(C(=O)N3CCC(C(=O)Nc4nnc(C(C)C)s4)CC3)CC2=O)cc1 (stereo not given)	x	-1%	24%
CCOC(=O)CN1NC2(CCC(C)CC2)NC1=S (stereo not given)	-2%	u	u
CCOc1ccc(C(=O)Nc2cccc3ncccc23)cc1Br	3%	4%	17%
COc1ccc(Nc2nc(N)nc(CN3CCc4ccccc4C3)n2)cc1	3%	2%	-2%
O=C(NC(NCc1cccnc1)C(Cl)(Cl)Cl)c1cccc2ccccc12 (stereo not given)	-1%	5%	7%
O=[N+]([O-])c1ccc(O)c(-c2nc(-c3ccccc3)c(-c3cccs3)[nH]2)c1	-2%	11µM*	-89%
OCCNC(=S)NC1CCCCC1	3%	8%	8%
COc1ccc2nc(NC3=NC(c4ccccc4)CC(=O)N3)nc(C)c2c1 (stereo not given)	-2%	-8%	-7%
O=C(O)CCC(=O)NNC(=O)COc1ccc(Cl)cc1Cl	0%	-3%	2%
O=C(Nc1ccncc1)c1ccccc1-c1ccccc1	5%	3%	14%
Cc1ccc(NC(=O)CSc2n[nH]c(-c3cccnc3)n2)cc1Cl	x	-17%	44%
C=CCn1c(=S)[nH]c2cc(C(=O)Nc3ccc(OC)c(OC)c3)ccc2c1=O	x	-2%	u
COc1ccc(-c2nc(NC(=O)c3ccccc3)sc2-c2ccc([N+](=O)[O-])cc2)cc1	3%	6%	-18%
Cn1c(=O)c(C(=O)NNC(=O)c2cccc(Cl)c2)c(O)c2ccccc21	x	18µM*	14µM*
NC(=O)c1ccsc1NC(=O)COC(=O)Cc1cccc2ccccc12	-3%	4.5µM*	-28%
O=C(/C=C/c1cccc2ccccc12)c1ccncc1	1%	8.9µM*	-88%
O=C(CN(C(=O)CSc1nc2ccccc2o1)c1ccccc1)NC1CCCCC1	-6%	-3%	14%
COc1ccc(-c2csc(NC(=O)c3ccc(S(=O)(=O)N4CCc5ccccc5C4)cc3)n2)cc1	2%	-11%	-10%
O=C(NNC1=Nc2cccc3cccc1c23)c1ccccc1Br	-2%	1.1µM*	0.71µM*
Fc1ccc(Nc2nc(N/N=C/c3ccco3)nc(N3CCCCC3)n2)cc1	-4%	5µM*	2.8µM*
Cc1cccc(N2CCN(C(c3ccncc3)c3nnnn3C(C)(C)C)CC2)c1C (stereo not given)	2%	-10%	0%
SMILES	KinaseGlo FLuc	VP16 counter	RORg inh
C[C@@H]1C[C@H](OC(=O)c2ccccc2O)CC(C)(C)C1	-1%[17.1 µM]	7%[17 µM]	14%[16.9 µM]
O=C(NC1CCCCC1)/C(=N\O)c1ccccn1	-4%	24%	-37%
O=c1c(-c2cc(F)cc(F)c2)nc2cnc(N3CCNCC3)nc2n1Cc1ccc(F)cc1	x	4.5µM*	3.2µM*
O=C(NC(=S)NNC(=O)c1cccs1)c1ccccc1	x	16µM*	5.6µM*
N#Cc1ccc(CS(=O)(=O)c2nc3ccccc3s2)cc1	-1%	-12%	-30%
CCCCN(CCCC)CCNC(=O)c1cn(CC)c2ccc(S(=O)(=O)N3CCCC3)cc2c1=O	x	5%	-1%
COc1ccc(-n2nc(C(=O)NCC(=O)NCC3COc4ccccc4O3)c3ccccc3c2=O)c(OC)c1 (stereo not given)	1%	2%	5%
O=C(O)COc1ccc(Oc2ccccc2)cc1	2%	13µM*	u
O=C(Nc1ccccc1Cl)c1cccc(NC(=O)c2cccs2)c1	x	-1%	27%
Clc1ccccc1C1SCC2Nc3ccccc3CN21 (stereo not given)	-5%	-5%	u
CCN(CC)C(=O)c1[nH]cnc1C(=O)NCC(=O)OC(C)(C)C	x	3%	1%
Cc1cccc(N=Nc2c(O)[nH]c3ccc(Br)cc23)c1	x	-5%	23%
Cc1cc(OCCCn2ccnc2)cc(C)c1Cl	2%	-5%	u
O=Nc1onc(-c2ccc([N+](=O)[O-])cc2)c1NO	-3%	4.5µM*	3.5µM*
CC(=O)c1sc(NC(=O)c2ccccc2F)nc1C	10µM*	u	u
COc1ccc(-n2c(=O)c(-c3ccc(F)cc3)nc3cnc(N4CCOCC4)nc32)cc1	x	5%	-32%
CCOC(=O)c1c(N)sc2c1CCN(Cc1ccccc1)C2	-1%[39.9 µM]	10%	-24%
O=C(CNC(=O)c1ccco1)N/N=C/c1ccc(C(=O)O)cc1	x	0%	-43%
CSC[C@@H]1NC(=S)N(c2ccc(C)cc2)C1=O	-5%	-29%	28%

High-throughput results: PubChem, National Center for Advancing Translational Sciences (NCATS)
